PubChem BioAssay
Values without a mark were called inactive. Where a call stands in place of a potency, no number is given. For some assays here: Potency and affinity values are given separately. Activity calls are given as the source filed them. Unless noted, the rule behind the calls is not given here.

Legend:
[1] = antimalarial activity against Dd2 strain (AID 2302;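 active = growth inhibition above 50% at the single 2 µM test dose, taken to imply half-maximal potency below 2 µM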); conditions: P. falciparum Dd2 in RBCs, LDH growth readout, 72 h; at 2 µM; stronger effect = higher value
[2] = human hepatoma cell viability loss – ATP luminescence, cytotoxicity control for P. falciparum antimalarial project, primary screen (AID 2303;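 active = inhibition above 50%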); conditions: HepG2 viability, 24-48 h, at 10 µM, stronger effect = higher value
[3] = biological target: L-lactate dehydrogenase (Plasmodium falciparum (isolate CDC / Honduras)) (UniProt Q27743); assay: PfLDH activity inhibition – cell lysate, 3D7 strain, counter-screen for P. falciparum growth inhibition project (AID 2304); conditions: P. falciparum 3D7 crude extract, LDH APAD/NBT absorbance; at 2 µM; stronger effect = higher value
[4] = inhibition of 3D7 malaria parasite growth – strain 3D7 (AID 2306); conditions: P. falciparum 3D7 erythrocytic growth, LDH absorbance, 72 h; at 2 µM; stronger effect = higher value
[5] = biological target: Calcium-dependent protein kinase 1 (Plasmodium falciparum (isolate 3D7)) (UniProt P62344); assay: PfCDPK1 kinase inhibitors, biochemical, TCAMS library (AID 1159585; cut-off not given, nearly all actives have IC50 up to about 0.98 µM;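 note: inhibitors leave more ATP so luminescence rises with inhibition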); conditions: recombinant PfCDPK1, Kinase-Glo ATP depletion luminescence
[6] = biological target: Plasmodium falciparum protein kinase 6 (PK6, PF3D7_1337100) (UniProt Q8IDW1); assay: PfPK6 kinase inhibitors, biochemical, TCAMS library (AID 1159586); conditions: recombinant PfPK6, Kinase-Glo ATP depletion luminescence
[7] = biological target: Protein kinase 7 (PK7), Plasmodium falciparum 3D7 (PF3D7_0213400) (UniProt Q7YTF7); assay: inhibition of Plasmodium PK7 catalytic activity – biochemical, TCAMS antimalarial set, Kinase-Glo luminescence (AID 1159587); conditions: recombinant PfPK7, Kinase-Glo ATP depletion luminescence
[8] = biological target: Calcium-dependent protein kinase 4 (Plasmodium falciparum (isolate 3D7)) (UniProt Q8IBS5); assay: PfCDPK4 kinase inhibitors, biochemical, TCAMS library (AID 1159588; cut-off not given, nearly all actives have IC50 up to about 0.91 µM); conditions: recombinant PfCDPK4, Kinase-Glo ATP depletion luminescence
Chain of Calcium-dependent protein kinase 4 (Plasmodium falciparum (isolate 3D7)) (Q8IBS5 whole entry, looked up): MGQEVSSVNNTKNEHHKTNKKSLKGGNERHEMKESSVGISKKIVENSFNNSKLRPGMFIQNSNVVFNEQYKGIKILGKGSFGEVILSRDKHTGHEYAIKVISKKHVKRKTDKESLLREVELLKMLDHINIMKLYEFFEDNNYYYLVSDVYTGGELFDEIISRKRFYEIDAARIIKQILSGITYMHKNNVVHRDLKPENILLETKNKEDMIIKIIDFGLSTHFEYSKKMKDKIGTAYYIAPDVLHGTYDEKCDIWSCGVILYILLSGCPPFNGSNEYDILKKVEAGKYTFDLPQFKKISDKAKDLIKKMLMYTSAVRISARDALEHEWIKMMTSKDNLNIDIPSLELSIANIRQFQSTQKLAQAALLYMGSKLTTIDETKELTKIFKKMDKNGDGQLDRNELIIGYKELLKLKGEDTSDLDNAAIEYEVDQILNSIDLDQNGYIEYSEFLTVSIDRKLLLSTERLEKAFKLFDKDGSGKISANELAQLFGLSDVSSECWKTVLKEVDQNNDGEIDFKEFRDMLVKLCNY

Chain of Protein kinase 7 (PK7), Plasmodium falciparum 3D7 (PF3D7_0213400) (Q7YTF7 1-343): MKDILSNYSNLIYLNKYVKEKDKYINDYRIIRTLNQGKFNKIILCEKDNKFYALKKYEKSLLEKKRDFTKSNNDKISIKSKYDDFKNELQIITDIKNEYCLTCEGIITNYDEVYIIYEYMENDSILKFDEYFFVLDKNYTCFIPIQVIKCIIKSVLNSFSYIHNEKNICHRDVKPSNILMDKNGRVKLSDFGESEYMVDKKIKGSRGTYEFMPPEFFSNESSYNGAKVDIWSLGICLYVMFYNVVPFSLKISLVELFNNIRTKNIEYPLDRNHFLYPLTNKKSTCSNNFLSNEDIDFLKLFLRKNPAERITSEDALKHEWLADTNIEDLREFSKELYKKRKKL
Chain of L-lactate dehydrogenase (Plasmodium falciparum (isolate CDC / Honduras)) (Q27743 whole entry, looked up): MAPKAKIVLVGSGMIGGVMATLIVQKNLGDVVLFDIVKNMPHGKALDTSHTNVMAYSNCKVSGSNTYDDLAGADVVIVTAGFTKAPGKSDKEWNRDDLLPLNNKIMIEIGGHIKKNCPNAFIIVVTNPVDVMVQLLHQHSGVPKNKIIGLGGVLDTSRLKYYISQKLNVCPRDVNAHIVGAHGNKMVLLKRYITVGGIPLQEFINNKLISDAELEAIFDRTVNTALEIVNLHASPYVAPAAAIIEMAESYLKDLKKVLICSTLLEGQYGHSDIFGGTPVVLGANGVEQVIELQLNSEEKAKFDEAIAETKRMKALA
Chain of Plasmodium falciparum protein kinase 6 (PK6, PF3D7_1337100) (Q8IDW1 1-305): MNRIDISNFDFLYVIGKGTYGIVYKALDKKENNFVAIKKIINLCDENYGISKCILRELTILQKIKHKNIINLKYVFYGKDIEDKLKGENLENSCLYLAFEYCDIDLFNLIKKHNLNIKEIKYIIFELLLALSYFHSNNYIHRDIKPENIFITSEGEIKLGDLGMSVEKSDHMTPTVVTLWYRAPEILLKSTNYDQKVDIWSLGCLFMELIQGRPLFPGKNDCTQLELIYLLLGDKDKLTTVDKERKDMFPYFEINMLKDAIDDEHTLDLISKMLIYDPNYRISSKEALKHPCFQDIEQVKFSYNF
Chain of Calcium-dependent protein kinase 1 (Plasmodium falciparum (isolate 3D7)) (P62344 whole entry, looked up): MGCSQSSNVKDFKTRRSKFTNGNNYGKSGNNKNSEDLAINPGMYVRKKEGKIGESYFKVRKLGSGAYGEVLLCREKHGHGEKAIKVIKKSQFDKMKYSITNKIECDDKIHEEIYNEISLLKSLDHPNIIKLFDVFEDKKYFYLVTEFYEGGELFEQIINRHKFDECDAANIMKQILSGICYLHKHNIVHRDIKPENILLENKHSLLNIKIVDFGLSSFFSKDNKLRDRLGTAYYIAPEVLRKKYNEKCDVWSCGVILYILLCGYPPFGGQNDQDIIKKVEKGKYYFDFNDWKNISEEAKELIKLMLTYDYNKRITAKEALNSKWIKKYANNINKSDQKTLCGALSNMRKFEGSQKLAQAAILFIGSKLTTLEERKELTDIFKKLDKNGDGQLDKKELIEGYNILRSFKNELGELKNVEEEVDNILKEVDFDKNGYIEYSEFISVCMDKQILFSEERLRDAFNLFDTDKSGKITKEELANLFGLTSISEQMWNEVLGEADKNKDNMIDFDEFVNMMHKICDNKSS

SMILES | growth inhibition [1] | inhibition [2] | inhibition [3] [%] | growth inhibition [4] | outcome [5] | outcome [6] | outcome [7] | outcome [8]
COc1ccc(C(=O)Nc2ccc(-c3ccc([N+](=O)[O-])cc3)cc2)cc1CCCN(C)C | 9% | 20% | 1 | 98% (active) | inactive | inactive | inactive | inactive
CC(=O)N(C)c1cccc(C(=O)Nc2cccc(-c3ccc(-c4nc5ccc(C(F)(F)F)cc5[nH]4)cc3)c2)c1 | 31% | 63% (active) | -2 | 90% (active) | inactive | inactive | inactive | inactive
CC1(C)N=C(N)N=C(N)N1OCOc1cc(Cl)c(Cl)cc1Cl | 98% (active) | 66% (active) | -3 | 96% (active) | inactive | inactive | inactive | inactive
CC(=O)N(C)C1CCN(Cc2ccc(-c3cccc(-c4nc5ccc(F)cc5[nH]4)c3)cc2)C1 (stereo not given) | 79% (active) | 28% | 6 | 100% (active) | inactive | inactive | inactive | inactive
Cn1nc(C(F)(F)F)c(-c2ccc(F)cc2)c1NC(=O)Nc1ccccc1 | 99% (active) | 3% | 6 | 101% (active) | inactive | inactive | inactive | inactive
O=C(/C=C/c1ccc(Cl)c(Cl)c1)NCCCCCN1CCC(NC(=O)NC2CCCCC2)CC1 | 44% | 22% | -1 | 96% (active) | inactive | inactive | inactive | inactive
Nc1nc(N)c2c(ccc3c2ccn3CCCC2CCCNC2)n1 (stereo not given) | 55% (active) | 67% (active) | -4 | 98% (active) | inactive | inactive | inactive | inactive
CCCCN(CCCC)Cc1cc(Nc2ccnc3cc(Cl)ccc23)ccc1O | 87% (active) | 67% (active) | -1 | 102% (active) | inactive | inactive | inactive | inactive
Oc1ccc(CCNc2nc(NCc3cccc(-c4cc(C(F)(F)F)ccc4Cl)c3)nc(N3CCNCC3)n2)cc1 | 8% | 33% | 0 | 90% (active) | inactive | inactive | inactive | inactive
CCCCCC(C)NC[C@@H](O)[C@H](Cc1ccccc1)NC(=O)c1cc(NCC)cc(N2CCCCS2(=O)=O)c1 (stereo not given in full) | 79% (active) | 3% | 0 | 98% (active) | inactive | inactive | inactive | inactive
O=C(Nc1ccc(CN2CCOCC2)cc1)c1ccc(-c2cc(Cl)ccc2Cl)o1 | 13% | 5% | -1 | 101% (active) | inactive | inactive | inactive | inactive
COc1ccc2c(c1)CCN(CCN1CCC(CNC(=O)c3ccc(-c4ccc(C#N)cc4)cc3)CC1)C2 | 51% (active) | 40% | 2 | 100% (active) | inactive | inactive | inactive | inactive
CC(=O)Nc1ccc(S(=O)(=O)NC2=NC(C)(C)N(OCc3ccc(Cl)c(Cl)c3)C(N)=N2)cc1 | 98% (active) | 44% | 2 | 93% (active) | inactive | inactive | inactive | inactive
CCOc1ccc(-c2n[nH]c(C(F)(F)F)c2-c2ccccc2OC)c(O)c1 | 12% | 22% | -5 | 86% (active) | inactive | inactive | inactive | inactive
O=C(/C=C/c1ccc(-c2nc3cc(F)c(F)cc3[nH]2)cc1)NCc1ccc(Cl)c(Cl)c1 | 24% | 14% | 4 | 100% (active) | inactive | inactive | inactive | inactive
COc1ccc(NC(=O)/C=C/c2ccccc2Cl)cc1OCCN1CCC(Cc2cc3ccccc3[nH]2)CC1 | 8% | 56% (active) | 0 | 92% (active) | inactive | inactive | inactive | inactive
c1ccc(COc2ccc(Nc3ncnc4cnc(-c5ccc(CNc6cccnc6)o5)cc34)cc2)cc1 | 19% | 2% | 3 | 96% (active) | inactive | inactive | inactive | inactive
Cc1ccc(NC(=O)c2ccc3ncccc3c2)cc1OC1CCN(Cc2ccsc2)C1 (stereo not given) | 49% | 5% | -3 | 88% (active) | inactive | inactive | inactive | inactive
Fc1ccc2nc(-c3ccc(-c4ccc(CN5CCN(CCN6CCOCC6)CC5)cc4)s3)[nH]c2c1 | 98% (active) | 39% | -3 | 99% (active) | inactive | inactive | inactive | inactive
COc1ccc(Nc2ccnc3cc4ccccc4cc23)cc1 | 73% (active) | 32% | 3 | 101% (active) | inactive | inactive | inactive | inactive

SMILES | growth inhibition [1] | inhibition [2] | inhibition [3] [%] | growth inhibition [4] | outcome [5] | outcome [6] | outcome [7] | outcome [8]
O=C(NCCc1ccccc1)N(Cc1cccc(-c2ccc(CNCCc3ccccc3)cc2)c1)C1CCN(Cc2ccccc2)CC1 | 91% (active) | 94% (active) | -5 | 90% (active) | inactive | inactive | inactive | inactive
CCOc1cc(C)c(C2CCN(CCCCNC(=O)c3ccc(NC(=O)c4ccc(Cl)cc4)cc3)CC2)cc1C | 87% (active) | 10% | 1 | 100% (active) | inactive | inactive | inactive | inactive
CC1=C(C(=O)Nc2cc3cn[nH]c3cc2F)C(c2ccc(Cl)c(NS(C)(=O)=O)c2)CC(=O)N1 (stereo not given) | 98% (active) | 2% | -1 | 88% (active) | inactive | inactive | inactive | inactive
CC(=O)N(C)c1ccc(C(=O)Nc2cccc(-c3cccc(-c4nc5ccc(C(F)(F)F)cc5[nH]4)c3)c2)cc1 | 29% | 31% | -6 | 96% (active) | inactive | inactive | inactive | inactive
c1cc(COc2ccc(C3=NCCN3)cc2)nc(COc2ccc(C3=NCCN3)cc2)c1 | 98% (active) | 8% | -2 | 100% (active) | inactive | inactive | inactive | inactive
c1cc(CN2CCCCC2)cc(-c2ccc(-c3nc4ccccc4[nH]3)s2)c1 | 100% (active) | 11% | 2 | 101% (active) | inactive | inactive | inactive | inactive
CN(C)Cc1c(O)ccc2oc(Cc3ccccc3)cc12 | 94% (active) | 0% | 0 | 99% (active) | inactive | inactive | inactive | inactive
O=C(Nc1ccc(Br)cc1)N1CCC(n2c(-c3ccccc3)nc3cccnc32)CC1 | 86% (active) | 36% | 0 | 90% (active) | inactive | inactive | inactive | inactive
CCOC(=O)c1c(SCc2cccc(F)c2F)[nH]c2ccccc2c1=O | 95% (active) | 1% | -2 | 98% (active) | inactive | inactive | inactive | inactive
O=C(NCCc1cccc(Cl)c1Cl)c1ccc(N2CCN(c3ccncc3)CC2)nc1 | 79% (active) | 38% | 2 | 101% (active) | inactive | inactive | inactive | inactive
FC(F)(F)c1ccc2nc(-c3cccc(-c4cccc(CNCc5cnn(-c6ccccc6)n5)c4)c3)[nH]c2c1 | 28% | 6% | -5 | 100% (active) | inactive | inactive | inactive | inactive
COc1ccc(C(=O)NCCCCN2CCC(c3ccc4c(c3OC)CCCC4)CC2)cc1-c1ccc(C(F)(F)F)cc1 | 56% (active) | 67% (active) | 5 | 100% (active) | inactive | inactive | inactive | inactive
Cn1nc(C(F)(F)F)c(-c2ccc(Br)cc2)c1NC(=O)Cc1ccccc1F | 100% (active) | 6% | -1 | 102% (active) | inactive | inactive | inactive | inactive
CN(C)CCN1CCN(Cc2ccc(-c3cccc(-c4nc5ccccc5[nH]4)c3)cc2)CC1 | 100% (active) | 25% | -7 | 102% (active) | inactive | inactive | inactive | inactive
O=C(NCc1cccc(F)c1)Nc1cccc(-c2cccc(-c3nc4ccc(C(F)(F)F)cc4[nH]3)c2)c1 | 32% | 55% (active) | -7 | 93% (active) | inactive | inactive | inactive | inactive
Cc1cc2nc(-c3ccc(OCC(=O)NCc4cccc(C(F)(F)F)c4)cc3)[nH]c2cc1C | 1% | 4% | -4 | 94% (active) | inactive | inactive | inactive | inactive
COc1ccc(Cl)cc1N1CCN(CCCNC(=O)c2ccc(-c3nc4ccncc4[nH]3)c(Br)c2)CC1 | 15% | 5% | 4 | 86% (active) | inactive | inactive | inactive | inactive
O=C(N[C@@H](Cc1ccccc1)[C@H](O)CNC1CCOCC1)c1cc(C2CCCC2)cc(N2CCCCS2(=O)=O)c1 | 98% (active) | 3% | -1 | 100% (active) | inactive | inactive | inactive | inactive
CCCCCOc1c(CCC)cc(Cc2cnc(N)nc2N)cc1CCC | -3% | 58% (active) | -2 | 94% (active) | inactive | inactive | inactive | inactive
CCc1cn2c3c(cc(C(=O)N[C@@H](Cc4ccccc4)[C@H](O)CNC4CCOCC4)cc13)N(C)S(=O)(=O)C2 | 98% (active) | 13% | -1 | 99% (active) | inactive | inactive | inactive | inactive
